Assay results published in the supplement of paper PMC10849652.
Targets with a hit are over-represented here; the source holds about 8,800 in all. About 0.5% of all pairs of compound and target were hits.

Legend:
Test in all cases: log2 fold change, soluble protein after heating vs DMSO (PISA); higher = thermal stabilisation; K562 lysate, 10 uM; active = over 0.2 and 3.5 SD of the protein, either way, in both replicates (recomputed)
nilotinib = compound: Cc1cn(-c2cc(NC(=O)c3ccc(C)c(Nc4nccc(-c5cccnc5)n4)c3)cc(C(F)(F)F)c2)cn1 [nilotinib]
In short: (§1)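 Following dounce homogenisation of K562 pellets in PBS pH 7.4 with 1 mM MgCl2, crude extract at 1 mg/mL protein was incubated for 30 min with 10 μM compound. Aliquots were then heated for 3 min over 48°C-58°C and pooled, NP-40 was added to 0.5% at 4°C, and soluble protein was recovered as the supernatant at 21,000xg for 90 min. Channel-sum-equalised TMTpro 16plex LC-MS/MS quantified this protein. Each value, from duplicates, is a log-two fold change in thermal stability relative to solvent controls.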

[1] = compound: Cc1nc(Nc2n[nH]c3c2CN(C(=O)N[C@H](CN(C)C)c2ccccc2)C3(C)C)c2sccc2n1
In short: as §1

dasatinib = compound: Cc1nc(Nc2ncc(C(=O)Nc3c(C)cccc3Cl)s2)cc(N2CCN(CCO)CC2)n1 [dasatinib]
In short: as §1

[2] = compound: Cc1ncc(-c2ccnc(Nc3ccc(S(C)(=O)=O)cc3)n2)n1C(C)C
In short: as §1

[3] = compound: Cn1cc(-c2ccc3c(c2)CCN3C(=O)Cc2cccc(C(F)(F)F)c2)c2c(N)ncnc21
In short: as §1

quisinostat = compound: Cn1cc(CNCC2CCN(c3ncc(C(=O)NO)cn3)CC2)c2ccccc21 [quisinostat]
In short: as §1

tipifarnib = compound: Cn1cncc1[C@@](N)(c1ccc(Cl)cc1)c1ccc2c(c1)c(-c1cccc(Cl)c1)cc(=O)n2C [tipifarnib]
In short: as §1

[4] = compound: NC(=O)Nc1cc(-c2cccc(F)c2)sc1C(=O)N[C@H]1CCCNC1
In short: as §1

[5] = compound: NC(=O)c1cnc(N[C@@H]2CCCC[C@@H]2N)nc1Nc1cccc(-n2nccn2)c1
In short: as §1

[6] = compound: NC1(c2ccc(-c3nc4ccn5c(=O)[nH]nc5c4cc3-c3ccccc3)cc2)CCC1
In short: as §1

Measured: log2 fold change

GART (UniProt P22102)
inactive: nilotinib -0.006 | [1] -0.024 | dasatinib -0.022 | [2] -0.011 | [3] 0.01 | quisinostat 0.025 | tipifarnib 0.011 | [4] 0.015 | [5] 0.007 | [6] 0.006

GIGYF2 (UniProt Q6Y7W6)
UniProt Q6Y7W6, sequence (Q6Y7W6 whole entry, looked up): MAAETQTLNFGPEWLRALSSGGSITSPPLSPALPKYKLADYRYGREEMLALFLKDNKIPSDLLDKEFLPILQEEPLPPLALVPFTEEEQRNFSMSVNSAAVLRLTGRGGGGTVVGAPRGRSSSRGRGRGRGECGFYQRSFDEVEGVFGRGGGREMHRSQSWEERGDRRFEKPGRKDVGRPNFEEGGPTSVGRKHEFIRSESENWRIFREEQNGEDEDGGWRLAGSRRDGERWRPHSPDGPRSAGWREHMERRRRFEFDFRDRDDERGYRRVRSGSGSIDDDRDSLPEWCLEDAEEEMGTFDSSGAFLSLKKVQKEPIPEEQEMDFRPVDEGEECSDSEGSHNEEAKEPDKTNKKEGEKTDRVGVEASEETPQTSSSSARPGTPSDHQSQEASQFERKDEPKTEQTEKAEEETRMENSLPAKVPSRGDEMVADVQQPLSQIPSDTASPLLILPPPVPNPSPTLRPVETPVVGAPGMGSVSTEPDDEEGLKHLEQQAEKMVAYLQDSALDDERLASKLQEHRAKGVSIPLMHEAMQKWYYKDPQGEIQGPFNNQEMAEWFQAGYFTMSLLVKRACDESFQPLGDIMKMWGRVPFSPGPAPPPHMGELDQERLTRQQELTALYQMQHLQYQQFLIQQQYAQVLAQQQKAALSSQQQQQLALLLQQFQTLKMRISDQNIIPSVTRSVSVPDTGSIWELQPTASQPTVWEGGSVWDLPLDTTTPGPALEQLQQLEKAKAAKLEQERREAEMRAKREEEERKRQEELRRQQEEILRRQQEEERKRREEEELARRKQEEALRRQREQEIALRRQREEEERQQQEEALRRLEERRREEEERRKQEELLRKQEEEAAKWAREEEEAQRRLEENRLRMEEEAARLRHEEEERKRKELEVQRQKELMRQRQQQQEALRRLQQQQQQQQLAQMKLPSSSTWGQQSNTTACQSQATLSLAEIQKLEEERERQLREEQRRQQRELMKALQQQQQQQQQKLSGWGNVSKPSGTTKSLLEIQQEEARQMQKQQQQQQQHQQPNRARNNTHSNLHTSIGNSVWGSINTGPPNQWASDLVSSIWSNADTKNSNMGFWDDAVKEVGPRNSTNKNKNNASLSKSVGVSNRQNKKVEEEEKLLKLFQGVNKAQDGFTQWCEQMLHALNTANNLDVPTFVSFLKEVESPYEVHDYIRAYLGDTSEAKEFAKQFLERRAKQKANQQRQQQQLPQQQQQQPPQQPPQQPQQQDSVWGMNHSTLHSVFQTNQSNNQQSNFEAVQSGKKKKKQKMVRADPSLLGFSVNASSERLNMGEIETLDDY
inactive: nilotinib 0.004 | [1] -0.03 | dasatinib 0.006 | [2] 0.007 | [3] 0.024 | quisinostat -0.011 | tipifarnib -0.09 | [4] 0.026 | [5] 0.007 | [6] -0.04

FIG4 (UniProt Q92562)
UniProt Q92562, sequence (Q92562 whole entry, looked up): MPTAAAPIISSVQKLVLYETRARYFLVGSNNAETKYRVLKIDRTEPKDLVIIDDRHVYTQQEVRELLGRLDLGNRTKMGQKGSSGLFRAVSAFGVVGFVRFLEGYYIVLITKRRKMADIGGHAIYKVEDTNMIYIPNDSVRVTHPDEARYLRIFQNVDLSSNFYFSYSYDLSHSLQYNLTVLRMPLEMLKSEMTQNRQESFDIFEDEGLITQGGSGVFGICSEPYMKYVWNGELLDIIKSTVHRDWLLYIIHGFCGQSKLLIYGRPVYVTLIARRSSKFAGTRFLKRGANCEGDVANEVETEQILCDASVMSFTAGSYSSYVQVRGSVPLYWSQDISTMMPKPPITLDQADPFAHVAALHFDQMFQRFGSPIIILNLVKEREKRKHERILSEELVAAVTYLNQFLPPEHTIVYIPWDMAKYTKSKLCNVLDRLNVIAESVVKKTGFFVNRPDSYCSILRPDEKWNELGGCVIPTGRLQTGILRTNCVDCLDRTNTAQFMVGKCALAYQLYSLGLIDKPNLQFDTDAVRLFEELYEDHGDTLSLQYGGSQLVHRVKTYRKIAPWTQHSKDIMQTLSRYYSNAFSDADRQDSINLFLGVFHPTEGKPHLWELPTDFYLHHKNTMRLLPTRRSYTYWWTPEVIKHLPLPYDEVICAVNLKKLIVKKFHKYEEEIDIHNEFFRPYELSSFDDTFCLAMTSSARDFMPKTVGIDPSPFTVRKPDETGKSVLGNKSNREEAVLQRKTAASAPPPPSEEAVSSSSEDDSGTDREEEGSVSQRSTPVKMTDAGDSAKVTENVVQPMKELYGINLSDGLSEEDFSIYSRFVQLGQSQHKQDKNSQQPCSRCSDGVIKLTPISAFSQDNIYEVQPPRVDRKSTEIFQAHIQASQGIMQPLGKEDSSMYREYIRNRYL
inactive: nilotinib -0.02 | [1] 0.144 | dasatinib -0.007 | [2] 0.08 | [3] 0.145 | quisinostat 0.077 | tipifarnib -0.038 | [4] 0.013 | [5] -0.066 | [6] 0.06

FARSB (UniProt Q9NSD9)
UniProt Q9NSD9, sequence (Q9NSD9 whole entry, looked up): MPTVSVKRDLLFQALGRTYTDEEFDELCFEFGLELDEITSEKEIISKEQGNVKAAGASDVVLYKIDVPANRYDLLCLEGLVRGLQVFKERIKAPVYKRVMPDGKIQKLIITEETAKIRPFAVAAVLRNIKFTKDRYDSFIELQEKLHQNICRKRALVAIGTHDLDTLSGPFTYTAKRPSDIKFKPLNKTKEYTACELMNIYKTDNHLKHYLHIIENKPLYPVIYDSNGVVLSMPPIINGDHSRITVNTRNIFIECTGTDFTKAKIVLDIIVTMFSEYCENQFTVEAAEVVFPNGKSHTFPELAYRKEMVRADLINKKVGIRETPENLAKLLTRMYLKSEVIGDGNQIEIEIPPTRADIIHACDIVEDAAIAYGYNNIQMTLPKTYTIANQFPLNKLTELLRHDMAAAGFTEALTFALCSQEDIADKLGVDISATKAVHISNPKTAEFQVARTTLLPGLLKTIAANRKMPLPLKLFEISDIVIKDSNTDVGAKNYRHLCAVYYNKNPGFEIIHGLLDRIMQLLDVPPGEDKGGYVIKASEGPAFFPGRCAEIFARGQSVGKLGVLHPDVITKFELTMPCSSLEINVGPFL
inactive: nilotinib -0.019 | [1] -0.005 | dasatinib -0.019 | [2] 0.006 | [3] 0.032 | quisinostat -0.001 | tipifarnib 0.02 | [4] 0.027 | [5] 0.002 | [6] -0.014

EIF2B4 isoform 2 (UniProt Q9UI10)
UniProt Q9UI10, sequence (Q9UI10 whole entry, looked up): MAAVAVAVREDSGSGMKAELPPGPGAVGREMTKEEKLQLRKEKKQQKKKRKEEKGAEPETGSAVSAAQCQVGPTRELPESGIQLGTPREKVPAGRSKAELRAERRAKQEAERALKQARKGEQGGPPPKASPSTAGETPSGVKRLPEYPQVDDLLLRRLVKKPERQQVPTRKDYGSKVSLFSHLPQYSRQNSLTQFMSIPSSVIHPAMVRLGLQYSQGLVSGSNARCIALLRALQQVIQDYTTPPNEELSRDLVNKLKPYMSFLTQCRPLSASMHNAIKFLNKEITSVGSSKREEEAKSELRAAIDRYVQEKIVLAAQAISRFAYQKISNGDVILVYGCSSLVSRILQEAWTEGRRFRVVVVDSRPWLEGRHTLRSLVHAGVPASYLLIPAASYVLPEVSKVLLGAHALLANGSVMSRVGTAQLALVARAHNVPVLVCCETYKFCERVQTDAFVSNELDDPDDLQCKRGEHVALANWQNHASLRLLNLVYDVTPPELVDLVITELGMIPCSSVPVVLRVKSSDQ
inactive: nilotinib -0.002 | [1] 0.004 | dasatinib -0.022 | [2] 0.003 | [3] 0.011 | quisinostat 0 | tipifarnib 0.037 | [4] 0.074 | [5] -0.003 | [6] 0.002

ERAL1 (UniProt O75616)
UniProt O75616, sequence (O75616 whole entry, looked up): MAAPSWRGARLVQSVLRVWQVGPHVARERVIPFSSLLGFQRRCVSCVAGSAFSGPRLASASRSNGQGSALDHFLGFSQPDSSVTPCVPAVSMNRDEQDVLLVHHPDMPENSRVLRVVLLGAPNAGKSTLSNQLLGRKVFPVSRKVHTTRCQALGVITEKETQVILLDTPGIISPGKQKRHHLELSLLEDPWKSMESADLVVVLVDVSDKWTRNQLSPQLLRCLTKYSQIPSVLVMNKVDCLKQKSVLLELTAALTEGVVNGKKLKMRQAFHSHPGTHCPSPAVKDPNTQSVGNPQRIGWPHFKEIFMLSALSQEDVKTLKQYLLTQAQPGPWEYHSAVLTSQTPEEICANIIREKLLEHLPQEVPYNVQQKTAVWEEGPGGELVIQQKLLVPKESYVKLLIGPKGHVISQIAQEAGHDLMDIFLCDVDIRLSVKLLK
inactive: nilotinib 0 | [1] -0.001 | dasatinib 0.01 | [2] 0.003 | [3] 0.018 | quisinostat -0.078 | tipifarnib -0.027 | [4] 0.083 | [5] -0.052 | [6] 0.008

FIBP (UniProt O43427)
UniProt O43427, sequence (O43427 whole entry, looked up): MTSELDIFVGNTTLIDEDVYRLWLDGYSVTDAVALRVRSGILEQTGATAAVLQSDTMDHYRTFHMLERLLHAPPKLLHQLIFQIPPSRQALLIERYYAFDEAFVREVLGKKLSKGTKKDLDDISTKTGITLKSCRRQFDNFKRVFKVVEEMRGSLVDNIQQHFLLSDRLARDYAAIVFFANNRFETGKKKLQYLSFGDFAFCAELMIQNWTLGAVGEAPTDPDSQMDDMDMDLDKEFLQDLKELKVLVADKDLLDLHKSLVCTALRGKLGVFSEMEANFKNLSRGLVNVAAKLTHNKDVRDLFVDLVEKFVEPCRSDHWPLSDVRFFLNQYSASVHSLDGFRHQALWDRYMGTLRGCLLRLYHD
inactive: nilotinib -0.001 | [1] 0.036 | dasatinib 0.013 | [2] -0.024 | [3] -0.043 | quisinostat 0.019 | tipifarnib -0.037 | [4] 0.024 | [5] 0 | [6] 0

ETHE1 (UniProt O95571)
UniProt O95571, sequence (O95571 whole entry, looked up): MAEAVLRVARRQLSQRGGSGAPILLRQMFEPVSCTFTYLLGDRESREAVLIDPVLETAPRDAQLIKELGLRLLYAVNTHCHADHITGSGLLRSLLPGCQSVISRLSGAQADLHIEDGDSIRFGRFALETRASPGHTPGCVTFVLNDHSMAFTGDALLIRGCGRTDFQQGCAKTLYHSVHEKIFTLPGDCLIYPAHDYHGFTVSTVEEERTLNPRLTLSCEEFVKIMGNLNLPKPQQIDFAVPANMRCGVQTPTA
inactive: [1] -0.124 | dasatinib -0.037 | [2] 0.095 | [3] -0.046 | quisinostat -0.015 | tipifarnib -0.181 | [4] 0.055 | [5] 0 | [6] -0.002
active: nilotinib 0.25

ESYT2 (UniProt H7BXI1)
inactive: nilotinib 0.016 | [1] -0.017 | dasatinib -0.01 | [2] 0.037 | [3] 0.02 | quisinostat 0.027 | tipifarnib 0.009 | [4] -0.015 | [5] -0.031 | [6] -0.051

EHHADH (UniProt Q08426)
inactive: nilotinib -0.048 | [1] -0.091 | dasatinib -0.011 | [2] 0.045 | [3] -0.047 | quisinostat -0.072 | tipifarnib 0.052 | [4] -0.003 | [5] 0.025 | [6] 0.097

FARSA (UniProt Q9Y285)
inactive: nilotinib -0.006 | [1] 0.017 | dasatinib -0.03 | [2] -0.003 | [3] 0.001 | quisinostat -0.037 | tipifarnib 0.003 | [4] 0.009 | [5] -0.015 | [6] -0.056

ENO1 isoform 2 (UniProt P06733)
UniProt P06733, sequence (P06733 whole entry, looked up): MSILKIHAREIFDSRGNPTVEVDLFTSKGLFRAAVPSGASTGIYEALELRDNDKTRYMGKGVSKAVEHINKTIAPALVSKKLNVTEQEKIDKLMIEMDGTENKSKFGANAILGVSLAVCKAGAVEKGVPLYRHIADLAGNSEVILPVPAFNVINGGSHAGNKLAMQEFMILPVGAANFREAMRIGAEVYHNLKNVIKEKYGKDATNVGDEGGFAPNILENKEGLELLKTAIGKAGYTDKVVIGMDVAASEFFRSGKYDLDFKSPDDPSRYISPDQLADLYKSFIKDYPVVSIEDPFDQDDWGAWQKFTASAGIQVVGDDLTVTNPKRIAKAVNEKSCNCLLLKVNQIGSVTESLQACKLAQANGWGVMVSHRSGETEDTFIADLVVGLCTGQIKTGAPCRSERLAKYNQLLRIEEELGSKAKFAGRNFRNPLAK
inactive: nilotinib 0.01 | [1] -0.009 | dasatinib 0.021 | [2] -0.036 | [3] -0.012 | quisinostat -0.038 | tipifarnib 0.035 | [4] -0.007 | [5] -0.008 | [6] 0.004

EEF1A1, A0A087WVQ9
inactive: nilotinib 0.124 | [1] 0.012 | dasatinib 0.006 | [2] 0.044 | [3] 0.002 | quisinostat -0.025 | tipifarnib -0.001 | [4] 0.024 | [5] 0.013 | [6] 0.016

FKBP8 isoform 2 (UniProt Q14318)
inactive: nilotinib -0.019 | [1] -0.055 | dasatinib -0.056 | [2] 0.014 | [3] 0.011 | quisinostat -0.21 | tipifarnib -0.005 | [4] 0.067 | [5] 0.02 | [6] 0.005
